# Bioassay records (PubChem BioAssay)
# A549 tox – kills or reduces viability of A549 cells in Nrf2 counter-screen; A549 ARE-Fluc cells, CellTiter-Fluor viability, 18-24 h; Potency, µM (doses to about 46 µM), without a hit: top-dose activity change, negative = cytotoxicity, most hits filed as inhibitors; 390,000 tested, 0.16% active; AID 504648; also: % is scaled to controls: 0 for no effect and ±100 for the full control effect
#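 A549 ARE-Fluc cells in 5% FBS OPTI-MEM, 5000 cells/well, rested 2 h then exposed to compounds in concentration-response for 18-24 h at 37 °C. Viability by CellTiter-Fluor fluorescence (Ex 405/Em 525) after 30 min; luciferase luminescence (BugLite, 15 min, RT) read afterwards.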
# ATXN2 expr inh – inhibitors of ATXN2 expression | HEK-293 ATXN2-luciferase reporter, luminescence, 24 h | Potency, µM (doses to about 57 µM), inactives show top-dose activity change, negative = inhibition, actives largely listed as inhibitors | 360,000 tested, 0.72% active; also: % is scaled to controls: 0 for no effect and ±100 for the full control effect; nearly all actives have a fitted effect of over 55% in size
#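 ATXN2-luciferase reporter cells (luciferase flanked by upstream and downstream ATXN2 gene portions) were treated 24 h at 37 °C with compounds at up to 57 uM. SteadyGlo luminescence gave expression; GF-AFC fluorescence gave viability.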
# Nrf2 block – Nrf2 pathway inhibition; A549 ARE-Fluc reporter, luciferase luminescence, 18-24 h; Potency, µM (top dose mostly 46 µM), inactives show at the top dose activity change, negative = inhibition, usual class: inhibitors; 360,000 tested, 2.1% active; AID 504444; also: % is scaled to controls: 0 for no effect and ±100 for the full control effect; nearly all actives have a fitted effect of over 60% in size
#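 Nrf2 function is reported as luminescence of an ARE-controlled luciferase in A549 cells. Compounds were tested at several concentrations, and a CellTiter-Fluor read on the same wells flagged cytotoxicity.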
# TGFb SMAD3 inh – blocks TGF-b signaling. HepG2 CAGA-GFP TGF-b/SMAD3 reporter, GFP fluorescence, 18 h; TGF-beta stimulated, 500 pg/mL final. 410,000 tested, 1.2% active. Potency, µM (series often up to 46.1 µM), without a hit: top-dose activity, negative = inhibition, hits mostly inhibitors; also: % is scaled to controls: 0 for no effect and ±100 for the full control effect; nearly all actives have a fitted effect of over 65% in size
#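 First, reporter cells (HEPG2 CAGA-GFP) rested 2 h at 37 degrees C. Next, compounds were pinned in and TGF-beta added to 500 pg/mL final. After 18 h, GFP was imaged per cell and summed per well.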
# HepG2 tox – HepG2 cytotoxicity, counter-screen for TGF-b inhibitors; HepG2 CAGA-GFP viability, ATP luminescence, 18 h; Potency, µM (titrated, usually from 46.1 µM), for the others: at the top dose activity change, negative = cytotoxicity, usual class: cytotoxic; 410,000 tested, 0.76% active
#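 HepG2 CAGA-GFP cells (1000/well, DMEM with 1% FBS) received compound, then TGF-beta at 500 pg/mL final, and were incubated 18 hours at 37 degrees C. Viability was read by CellTiter-Glo luminescence. Media-only wells were set as complete cell-killing and DMSO as no toxicity.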
# ATXN viability – cell viability loss in ATXN counter-screen; S2 cells (HEK-293 line with an ATXN2-luciferase reporter) viability, CellTiter-Fluor protease fluorescence, 24 h; Potency, µM (top dose mostly 56.7 µM), usual class: cytotoxic; 400,000 tested, 0.49% active; AID 651635; also: nearly all actives have a fitted effect of over 40% in size
# Starred values were filed as active, the others as inactive; i = inactive; ? = inconclusive; . = not tested or not shown; ! = a repeat was not active; [ ] = dose if it differs, or a comment. This is a sample that favours compounds with a hit; in the whole collection about 3.8% have one here. Calls follow the shape of the dose curve; as a rule, active = well fitted curve in the direction sought with a large enough effect; inconclusive = small, poorly fitted or top-dose-only effect, or another doubt; inactive = no such curve, though single readings can be large; an effect the other way counts as inactive or inconclusive. Potency is read from the fitted curve at half-maximal effect.
SMILES,A549 tox,ATXN2 expr inh,Nrf2 block,TGFb SMAD3 inh,HepG2 tox,ATXN viability
N=c1n(CCN2CCCCC2)c2ccccc2n1CC(O)COc1ccccc1 (stereo unspecified),?,?,.,11µM*!,-49%,25µM*!
CN(C)S(=O)(=O)c1cccc(C(=O)Nc2ccc(C(=O)Nc3cccc(S(N)(=O)=O)c3)cc2)c1,3%,-3%,-6%,-16%,-14%,i
Cc1cccnc1C(NC(=O)C1CCN(Cc2cn(C)c3ccccc23)CC1)c1ccc(Cl)cc1 (stereo unspecified),.,?,.,?,8.9µM*,?
COc1ccccc1Nc1nn2c(=O)c3ccc(C(=O)N4CCCC(C)C4)cc3nc2s1 (stereo unspecified),-7%,?,?,-27%,8%,32µM*!
CC(C)c1nnc(NC(=O)c2nc(S(=O)(=O)Cc3ccccc3)ncc2Cl)s1,?,?,?,?,i,?
O=c1c2ccccc2nc(COc2ccccc2)n1/N=C/c1c[nH]c2ccccc12,-11%,-4%,-1%,2%,1%,?
CCOc1ccc(-c2nnc(SCC(=O)Nc3cc(C)on3)o2)cc1,-4%,.,15µM*,2%,3%,i
COc1ccc(OC)c(Nc2nc(NCc3ccco3)c3ccccc3n2)c1,-18%,32µM*,-37%,?,-53%,.
CC(C)c1ccccc1NC(=O)COC(=O)c1c2c(nc3ccccc13)CCN(Cc1ccccc1)C2,-18%,.,?,?,-24%,?
COc1cc(Nc2nc3c(N)cc(C(F)(F)F)cc3nc2-c2ccccc2)cc(OC)c1OC,0%,-14%,13%,0%,1%,i
OC[C@H]1O[C@@H](c2nc3ccc(-c4nc(-c5ccc(Br)cc5)no4)cc3[nH]2)C[C@@H]1O,.,-49%,.,7%,-29%,?
CC(=O)c1cccc(-n2c(=O)c3c4c(sc3n(CC(=O)c3ccc(Cl)cc3)c2=O)CN(C(C)=O)CC4)c1,-4%,-4%,4%,?,-19%,i
C#Cc1ccc(CN2CCC(C(=O)Nc3ccc(Oc4ccccc4)nc3)CC2)cc1,?,-15%,18µM*,?,-29%,i
Cc1cc2c(cc(C(=O)OCC(=O)NCc3cccs3)n2C(C)C)o1,-13%,-14%,-7%,?,-13%,i
Cc1ccccc1Cn1nc(C)c(NC(=O)c2cc3nc(-c4ccco4)cc(C(F)(F)F)n3n2)c1C,-10%,-19%,21µM*,?,-8%,i
COc1ccc(C(=O)NC(=S)NNC(=O)[C@H]2C[C@@H]2c2ccccc2)cc1OC,0%,-39%,16µM*,16%,37%,i
Cc1cccc(C)c1NS(=O)(=O)c1ccc(NC(=O)c2ccc(Cl)c([N+](=O)[O-])c2)cc1,-8%,.,-24%,?,18µM*,25µM*
Cc1nn(Cc2ccc(Cl)c(Cl)c2)c(C)c1NC(=O)c1sc2ccccc2c1Cl,-26%,-33%,15µM*,?,-25%,?
COc1cccc(C2CNC3(CCCC(C)C3)c3[nH]c4ccccc4c32)c1OC (stereo unspecified),-20%,.,7%,?,-49%,11µM*
CCOC(=O)c1ccccc1NC(=O)COC(=O)C1CCN(S(=O)(=O)c2ccccc2C(=O)OC)CC1,-6%,-1%,2%,0%,-12%,i
O=CC(=O)c1ccc(Cl)cc1,.,.,.,-28%,-29%,.
Cc1ccccc1OCC(O)Cn1c(=N)n(CCN2CCOCC2)c2ccccc21 (stereo unspecified),-27%,-17%,-12%,17%,-31%,i
CCCOc1ccccc1C1NC(=O)NC(C)=C1C(=O)OCc1ccccc1 (stereo unspecified),?,?,10µM*,0%,-2%,i
Cc1ccc(C(=O)OCC(=O)c2ccc(S(=O)(=O)N3CCCCC3)cc2)o1,-3%,10%,-2%,0%,-69%,i
CCOC(=O)c1c(C)[nH]c(C(=O)N2CCN(c3ccc(OC)cc3)CC2)c1C,4%,-33%,-1%,-7%,0%,i
SMILES,A549 tox,ATXN2 expr inh,Nrf2 block,TGFb SMAD3 inh,HepG2 tox,ATXN viability
CC(=NNC(=S)N1CCCCCC1)c1cccc2cccnc12,?,?,?,2.2µM*,14%,?
CCCOc1ccc(C2c3c(-c4ccccc4O)n[nH]c3C(=O)N2CCc2ccccc2)cc1OCC (stereo unspecified),-2%,.,22%,11µM*,11µM*,.
COc1ccc(S(=O)(=O)Nc2ccc(C)cc2)cc1N(C)S(=O)(=O)c1ccc(Cl)cc1,?,?,18µM*,?,-49%,?
CC(=O)c1ccc(N2CCN(C(=O)Nc3ccc(Cl)cc3)CC2)cc1,-7%,-29%,16µM*,-25%,-5%,i
Nc1ccc(C(=O)N/N=C/c2cn(Cc3ccccc3)c3ccccc23)cc1,-9%,-18%,?,2.8µM*,0%,i
CN(C)c1cccc(C(=O)OCCCC(=O)c2ccc(F)cc2)c1,-2%,8%,-4%,-2%,0%,i
C=CC[n+]1ccnc2ccccc21,.,.,.,?,1%,.
CCCCCc1ccc(OCCCC[n+]2ccc(C)cc2)c(CCCCC)c1,-19%,-32%[11.3 µM],10µM*,11µM*,-97%,?
COc1ccc(OC)c(CCNC(=O)c2cnn(-c3ccccc3Cl)c2C2CCN(C(=O)OC(C)(C)C)CC2)c1,?,.,?,10µM*,-18%,.
COc1ccc(C(=O)Oc2c(C)occc2=O)cc1OC,11%,-11%,.,10%,-1%,i
COc1ccccc1N(CC(=O)Nc1cccc(C(F)(F)F)c1)S(C)(=O)=O,1%,4%,-4%,-2%,10%,i
COc1ccc(S(=O)(=O)NC2CCN(C#N)CC2)cc1,-5%,.,1%,.,.,.
CCOC(=O)c1cc(OC)c2cccc(CN3CCCC(C)(C(=O)NCCOC)C3)c2c1 (stereo unspecified),.,?,.,-27%,-48%,20µM*
Cc1ccc(C(NC(=O)NC(C)c2ccccc2)C(Cl)(Cl)Cl)cc1F (stereo unspecified),?,?,16µM*,?,-46%,?
COc1ccccc1/C=C/c1nc2ccccc2n1C(C)C,1%,17%,?,?,-49%,?
Clc1ccc2nc(N3CCCCC3)[nH]c2c1,-2%,20%,.,-5%,-5%,i
O=C(c1nnsc1S(=O)(=O)c1ccc(Cl)cc1)N1CCOCC1,-10%,?,-6%,?,13µM*,.
CCCCn1c(N)c(N(CC(C)C)C(=O)CSc2nnc(-c3ccc(Cl)cc3)o2)c(=O)[nH]c1=O,-1%,1%,11%,0%,-3%,i
CCOC(=O)C1=C(CN2CCN(c3ccc(Cl)cc3)CC2)NC(=O)NC1c1ccc(F)cc1 (stereo unspecified),?,6%,?,16µM*,-39%,i
